MARV entry inh: qHTS for inhibitors of binding or entry into cells for Marburg Virus. Marburg virus pseudotyped entry inhibition, cell reporter. AID 540276, 2011. 300,000 compounds, 1.8% hits. Potency, µM (series often up to 37.8 µM), usual class: inhibitors; calls by dose curve; tested in HEK293 cells
HCMV antiviral: qHTS Assay for inhibitors of the human cytomegalovirus (HCMV) | HFF cells, HCMV-luciferase reporter, 72 h; stronger effect = lower value | activity change, negative = inhibition, % at 57.5 µM | 410,000 compounds, 4.5% hits | AID 1259415, 2018; in the data active = activity change below about -60%; inconclusive = no clear call, values can overlap the other calls; inactive = above about -39%
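Steps: HFFs plated, 16 h 37C; compounds added; HCMV-luciferase added to MOI 1 PFU/cell; 72 h 37C; OneGlo reagent, 5 min room temperature; luminescence read, normalized to controls.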
Pf growth 96h: Primary qHTS for delayed death inhibitors of the malarial parasite plastid, 96 hour incubation. P. falciparum luciferase reporter growth, 96 h. 320,000 compounds, 6.9% hits. Potency, µM (highest dose often 28.7 µM), usual class: inhibitors. AID 504834, 2011
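Readout is luminescence from an integrated firefly luciferase in P. falciparum. Red cells, 2% hematocrit and 0.05% parasitemia final, were cultured with compound through two parasite generations (96 hours) at 37 C, 5% CO2.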
Pf growth 48h: Primary qHTS for delayed death inhibitors of the malarial parasite plastid, 48 hour incubation; Potency, µM (doses to about 28.7 µM), hits mostly inhibitors; AID 504832, 2011; P. falciparum luciferase growth in erythrocytes, 48 h; 310,000 compounds, 5.9% hits
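Cell-based growth assay: transgenic P. falciparum expressing firefly luciferase, cultured in red cells within RPMI 1640 containing 0.5% w/v Albumax, 24 mM bicarbonate and gentamycin. A drop in luciferase activity indicates inhibition.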
HCV inh: qHTS Assay for Inhibitors of Hepatitis C Virus (HCV) | 340,000 compounds, 3.4% hits | Huh7.5.1 HCVcc-Cre infection, luciferase reporter, 44 h | Potency, µM (top dose mostly 41.8 µM), most hits filed as inhibitors
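After 44 h co-culture of compound, cells and HCVcc-Cre (~0.5 moi), substrate is added for 15 min at room temperature and luciferase measured over 15 sec. Cells were seeded at 1,000/well and pre-cultured 4 h.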
Lassa entry inh: qHTS for Inhibitors of binding or entry into cells for Lassa Virus | Lassa virus pseudotype entry inhibition, cell reporter | Potency, µM (highest dose often 37.9 µM), usual class: inhibitors | 300,000 compounds, 1.2% hits | AID 540256, 2011; calls by dose curve; tested in HEK293 cells; note: nearly all actives have a fitted effect of over 50% in size
A number is an active result; n = inactive; u = inconclusive; x = no result shown; + = active, no number; ! = not confirmed by another sample. A selection: hits, their analogues and other compounds. The true share with any hit is near 14%. Unless noted, calls come from the whole dose curve; as a rule, active = well fitted inhibition curve with a large enough effect; inconclusive = small, poorly fitted or top-dose-only effect, or another doubt; inactive = no such curve, though single readings can be large or run the other way.

SMILES | MARV entry inh | HCMV antiviral | Pf growth 96h | Pf growth 48h | HCV inh | Lassa entry inh
CCN(CC)S(=O)(=O)c1ccc(-c2csc(=Nc3cccc(C(F)(F)F)c3)n2Cc2ccc3c(c2)OCO3)cc1 | u | n | x | x | x | n
CC(C)C(=O)Nc1ccc2nc(SCC(=O)N3CCCC3)sc2c1 | n | n | x | x | x | n
Clc1ccc(-c2ccnc(-n3cccc3)n2)s1 | u | u | n | n | n | n
O=c1c(C=NCc2cccs2)c(O)n(C2CCCCC2)c(=O)n1C1CCCCC1 | u | n | u | x | n | n
N#Cc1cccc(NC(=O)Cn2cnc(S(=O)(=O)N3CCCCC3)c2)c1 | n | n | n | u | n | n
CN1CCCN(Cc2nc(-c3cccc(C(F)(F)F)c3)no2)CC1 | n | n | 12µM | n | u | n
O=C(NC(Cc1c[nH]c2ccccc12)C(=O)O)c1cccs1 (stereo unspecified) | n | n | n | n | n | n
COc1cc(-c2cc(NC=O)c3ncc(-c4ccccc4)n3c2)cc(OC)c1OC | x | n | x | x | x | x
CC(O)C(NS(=O)(=O)c1ccc(Cl)cc1)C(=O)OCC(=O)c1c[nH]c2ccccc12 (stereo unspecified) | u | n | n | n | u | u
CCN1CCN(c2cc(C)c3cc(NC(=S)N4CCCC(C)C4)ccc3n2)CC1 (stereo unspecified) | 7.9µM | -71 | n | n | u | u
Cc1ccc(NC(=O)Cn2c(=O)n(-c3ccc(C)cc3)c(=O)c3ccc(C(=O)NCc4ccccc4Cl)cc32)cc1 | n | -60.2 | x | x | x | u
CC(=O)Nc1ccc(S(=O)(=O)Nc2nnc(C)s2)cc1 | x | n | x | x | x | x
COc1ccc(CNC(=O)CCCN2C(=O)CSc3c2c(C)nn3-c2ccccc2)cc1 | x | n | x | x | x | n
Cc1ccc(C)c(N2CCN(S(=O)(=O)c3ccc4c(c3)CC(=O)N4C)CC2)c1 | n | n | n | 8.28µM | n | n
CC1CCCN(S(=O)(=O)c2ccc(N3CCCCS3(=O)=O)cc2)C1 (stereo unspecified) | x | n | x | x | x | n
CC[C@@H](C)[C@H](CNC)NC[C@@H](Cc1cccc2ccccc12)NCCc1cccc(C(F)(F)F)c1 | x | -99.1 | 7.38µM | u | n | x
CC(=O)C[C@@H](O)CC(=O)[C@@H]1OC(=O)CCCCCCc2ccccc21 | x | n | x | x | n | x
Cc1ccc(NC(=O)CCCCCN2C(=O)[C@@H]3Cc4ccccc4CN3C2=O)c(Cl)c1 | x | n | u | u | 13µM | x
C=CCn1c(SCc2c(C)noc2C)nc2sc(C)c(C)c2c1=O | u | n | 9.3µM | x | n | u
CC1(C)CC(=O)c2c(O)cc(OCC(=O)Nc3ccc(S(N)(=O)=O)cc3)cc2O1 | x | n | u | n | u | x
CCc1nnc(NC(=O)CSc2ccc(-c3nc4ccccc4[nH]3)cn2)s1 | n | -94 | n | n | n | u
CCOc1ccc(CN2CCCC(CO)(Cc3ccc(F)cc3)C2)cc1 (stereo unspecified) | 7.9µM | n | u | n | n | n
O=C(Nc1cccc(OCC(=O)N2CCOCC2)c1)c1cccc([N+](=O)[O-])c1 | n | n | 7.4µM | n | n | n
COc1cccc(NS(=O)(=O)c2cc3c(cc2C)N(C)CCO3)c1 | x | n | n | n | n | x
Cc1c(Cl)cccc1Nc1ccccc1C(=O)O | x | n | 13µM! | u | n | x
SMILES | MARV entry inh | HCMV antiviral | Pf growth 96h | Pf growth 48h | HCV inh | Lassa entry inh
COc1ccc(N2CCN(C(=O)c3nc4nc(C)cc(C)n4n3)CC2)cc1 | n | n | n | u | n | x
Cc1cc(C(=O)N2CCC(Cc3ccccc3)CC2)no1 | x | n | 14.7µM | n | n | x
Nc1nc(C(=O)N2CCOCC2)nn1C(=O)c1ccc(Cl)cc1 | n | n | 10.4µM | n | n | n
Nc1ccn(C2C=CC(CO)O2)c(=O)n1 (stereo unspecified) | x | n | x | x | x | x
O=C(NC1=NCCS1)C1COc2ccccc2O1 (stereo unspecified) | 1µM | u | n | n | n | u
Cc1cc(NC(=O)c2cc(-c3ccc(C)s3)nc3ccccc23)no1 | x | n | 12µM | x | n | x
CC(=O)c1ccc(NC(=O)CC2Oc3ccc(C)cc3NC2=O)cc1 (stereo unspecified) | n | n | x | x | x | x
CC(C)NCCOc1cccc(Br)c1 | n | u | n | x | n | n
Cc1cc(C)c(NC(=O)C2CCN(c3nc4ccccc4[nH]3)CC2)c(C)c1 | x | + | x | x | x | n
CCSc1nc2ccccc2n1C(=O)/C=C/c1ccc(OC)c(OC)c1 | u | -100.3 | n | n | u | 6.31µM
CN(CCOc1ccc(-c2ccn(S(=O)(=O)c3ccc(Cl)cc3)n2)cc1)c1ccccn1 | n | n | 10µM | 10µM | 1.1µM | u
CCOC(=O)C1CCN(CC(O)COc2ccc(C(C)(C)C)cc2)CC1 (stereo unspecified) | u | n | u | u | n | u
O=C(C1CCC(Cn2c(=S)[nH]c3ccccc3c2=O)CC1)N1CCN(c2ccccc2)CC1 (stereo unspecified) | u | u | x | x | 10µM | n
CCCCNc1c2c(nc3c(-c4ccccc4)c(C)nn13)CCC2 | n | n | 9.28µM | x | n | n
O=C1COc2ccccc2C(c2nc3ccccc3[nH]2)N1Cc1ccccc1 (stereo unspecified) | x | n | x | x | x | x
Cc1ccc(C)c(OCCCNC2CCCC2)c1C | u | n | u | 12µM | n | u
CC(C)(C)C(=O)N1CCN(c2nc3c(F)cccc3s2)CC1 | x | n | x | x | x | n
Cc1ccc(C)c(NC(=O)c2nc(Cl)ccc2Cl)c1 | x | n | n | n | n | x
O=C(CSc1nnnn1C1CC1)N1CCN(c2ccc(O)cc2)CC1 | x | u | u | u | n | x
Oc1ccc(N2Cc3ccccc3C2)cc1 | u | x | n | n | n | u
CC(C)(C)c1ccc(N2C(=O)CSC2c2cccnc2)cc1 (stereo unspecified) | u | n | u | 1.2µM | n | u
c1ccc2sc(N3CCCN(Cc4nc(-c5cnccn5)no4)CC3)nc2c1 | u | -79 | u | n | u | n
COc1ccc(-c2nn3ncccc3c2-c2ccnc(Nc3ccc4c(c3)OCCO4)n2)cc1 | x | x | x | x | x | 15.8µM
O=C(COc1ccc2c(-c3ccccc3)cc(=O)oc2c1)NCc1ccccn1 | x | n | n | n | n | x
Cc1cc(C(=O)NCCC2=CCCCC2)no1 | u | n | n | n | n | u
CC1CCc2cc(F)ccc2N1C(=O)c1cccnc1 (stereo unspecified) | n | n | n | n | n | n
COC(=O)c1c(NC(=O)C2COc3ccccc3O2)sc2c1CCN(Cc1ccccc1)C2 (stereo unspecified) | u | u | u | 5.2µM | u | n
CCCCn1nnnc1C1(C)CCC(=O)N1Cc1cccnc1 (stereo unspecified) | x | n | x | x | x | x
COc1ccc(C2=C(C)C(=NCCCN3CCN(c4cc(C)ccc4C)CC3)NS2(=O)=O)cc1 | n | -91 | x | x | x | n

Bioassay records (PubChem BioAssay)
